Bioassay records as filed in PubChem.
Compounds with a hit are over-represented: about 12% of the library has one in this group of screens.
G9a block = blocks human histone lysine methyltransferase G9a; Q96KQ7; G9a H3K9 monomethylation, AlphaScreen, 2 h; Potency, µM (highest dose often 102 µM), inactives show at the top dose activity, negative = inhibition, most hits filed as inhibitors; 350,000 compounds, 8.8% hits; also: potency is read from the fitted curve at half-maximal effect; % is scaled to controls: 0 for no effect and ±100 for the full control effect; nearly all actives have a fitted effect of over 75% in size
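Step 1: enzyme (final 20 nM) with compound, 15 min RT. Step 2: substrate peptide 500 nM and SAM 20 uM, 2 h RT. Step 3: anti-H3K9me1 antibody and AlphaScreen beads, 10 min, then plate read.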
BAZ2B inh = blocks human BAZ2B | AlphaScreen BAZ2B-H3K14Ac peptide displacement | AID 504333 | Potency, µM (highest dose often 114 µM), for inactives: at the highest dose activity change, negative = inhibition, usual class: inhibitors | 360,000 compounds, 4.4% hits; also: potency is read from the fitted curve at half-maximal effect; % is scaled to controls: 0 for no effect and ±100 for the full control effect; nearly all actives have a fitted effect of over 60% in size
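In this displacement format the biotinylated H3(5-23) peptide acetylated at Lys14 serves as ligand at 50 nM, with BAZ2B at 50 nM in PBS pH 7.4 containing 0.01% Tween-20. Donor and acceptor beads are 10 ug/mL final.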
JMJD2A Tudor = inhibitors of human JMJD2A Tudor domain. Potency, µM (series often up to 114 µM), for inactives: at the top dose activity change, negative = inhibition, usual class: inhibitors. 390,000 compounds, 4.4% hits. AID 504339. AlphaScreen JMJD2A-Tudor / H3K4me3 peptide binding. O75164; also: potency is read from the fitted curve at half-maximal effect; % is scaled to controls: 0 for no effect and ±100 for the full control effect; nearly all actives have a fitted effect of over 50% in size
PI5P4Ka inh = PI5P4K alpha (human) kinase inhibition; 330,000 compounds, 1.2% hits; P48426; max response, %; PI5P4Kalpha enzyme, ADP-Glo luminescence, 60 min; stronger effect = lower value; active = max response of -50% or lower; inconclusive = between -30% and -50%; inactive = -30% or higher; also: value at the top dose of about 77 µM; % is scaled to controls: 0 for no effect and ±100 for the full control effect
Target sequence (P48426 whole entry, looked up): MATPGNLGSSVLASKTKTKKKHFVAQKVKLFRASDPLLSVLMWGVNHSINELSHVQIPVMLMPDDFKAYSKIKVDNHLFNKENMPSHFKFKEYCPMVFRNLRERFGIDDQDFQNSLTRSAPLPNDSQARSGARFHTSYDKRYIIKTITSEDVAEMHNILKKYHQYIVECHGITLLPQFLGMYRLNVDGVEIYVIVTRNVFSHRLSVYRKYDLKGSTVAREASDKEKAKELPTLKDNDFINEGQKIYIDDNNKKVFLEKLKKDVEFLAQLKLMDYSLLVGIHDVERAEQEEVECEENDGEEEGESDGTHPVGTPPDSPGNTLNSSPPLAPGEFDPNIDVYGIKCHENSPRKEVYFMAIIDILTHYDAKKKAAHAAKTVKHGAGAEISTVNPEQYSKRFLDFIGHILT
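Enzyme plus substrate dispensed, test compounds pinned in, then ATP (5 microM final) added. After 60 min at RT, ADP-Glo reagent 1 for 45 min and reagent 2 for 30 min preceded luminescence imaging.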
HP1b chromo inh = inhibitors of HP1-beta chromodomain binding to methylated histone tails | AlphaScreen HP1-beta / biotin-H3K9me3 peptide binding | Potency, µM (doses to about 114 µM), for the others: at the top dose activity change, negative = inhibition, actives largely listed as inhibitors | P83916 | 390,000 compounds, 0.56% hits; also: potency is read from the fitted curve at half-maximal effect; nearly all actives have a fitted effect of over 70% in size
Target sequence (P83916 whole entry, looked up): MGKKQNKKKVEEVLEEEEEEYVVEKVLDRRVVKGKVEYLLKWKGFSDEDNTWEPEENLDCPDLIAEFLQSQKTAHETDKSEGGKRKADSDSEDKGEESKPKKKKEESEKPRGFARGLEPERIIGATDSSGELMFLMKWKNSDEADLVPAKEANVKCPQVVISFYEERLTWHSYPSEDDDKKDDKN
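HP1-beta protein (50 nM final) preincubated 30 min at room temperature with biotinylated H3(1-18)K9me3 peptide (50 nM) in PBS pH 7.4, 0.01% Tween-20, then compound added for 30 min. AlphaScreen streptavidin donor/nickel chelate acceptor beads (10 ug/mL final), 30 min dark, luminescence read.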
PLK1 PBD inh = blocks phosphopeptide binding to human PLK1 polo-box domain; Plk1 PBD binding of FITC phosphopeptide, fluorescence polarization; P53350; 360,000 compounds, 2.8% hits; Potency, µM, for inactives: max response, negative = inhibition, hits mostly inhibitors; also: potency is read from the fitted curve at half-maximal effect; series mostly up to about 57 µM; % is scaled to controls: 0 for no effect and ±100 for the full control effect; nearly all actives have a fitted effect of over 65% in size
* marks the source's active call; other numbers are inactive results; u = inconclusive; x = not tested or not shown; ! = repeats disagree; [ ] = dose if it differs, or a comment. Unless noted, calls follow the shape of the dose curve; as a rule, active = well fitted curve in the direction sought with a large enough effect; inconclusive = small, poorly fitted or top-dose-only effect, or another doubt; inactive = no such curve, though single readings can be large; an effect the other way counts as inactive or inconclusive.

SMILES | G9a block | BAZ2B inh | JMJD2A Tudor | PI5P4Ka inh | HP1b chromo inh | PLK1 PBD inh
O=C(c1ccc([N+](=O)[O-])o1)N1CCN(c2nc3c(F)cc(F)cc3s2)CC1 | 45µM* | -35% | u | 3 | -20% | -8%
O=C(N/N=C/c1ccc(N2CCCCC2)o1)c1ccccc1[N+](=O)[O-] | 11µM* | -9% | u | -20 | -10% | -26%
O=C(CSc1ccc([N+](=O)[O-])cn1)Nc1ccc2[nH]c(=O)[nH]c2c1 | 32µM* | 3% | -10% | -11 | 3% | -25%
Cc1nn2c(=O)cc(COC(=O)c3ccc(NC(=O)c4cccc(Br)c4)cc3)nc2s1 | -28%[59 µM] | -5% | -21% | x | -16% | x
CCc1ccc2nc(N(CCN(CC)CC)C(=O)c3ccco3)sc2c1 | -28%[59 µM] | -17% | -27% | x | 50% | x
COCCNC(=O)C1CCCN(C(=O)c2ccc(F)c(C)c2)CC1 (centres undefined) | x | x | x | 8 | x | -1%
C=CCn1c(-c2cc3cccc(OC)c3o2)n[nH]c1=S | 6.3µM* | u | 40µM* | u | 29% | -18%
CC1CN(C(=O)c2cc3cc(Cl)cc(Cl)c3oc2=O)CC(C)O1 (centres undefined) | 2%[59 µM] | 9% | -5%[11.4 µM] | -9 | -23% | 21µM*
C#CCOCCOCCOCCNc1nc(N2CCN(C(=O)[C@H]([C@@H](C)O)n3cc(CCCCN)nn3)CC2)nc(N2CCN(C(=O)[C@H](Cc3ccc(O)cc3)n3cc(CCO)nn3)CC2)n1 | 50µM* | u | u | 2 | 43% | -22%
O=C(Cc1csc(NC(=O)Nc2cccc(Cl)c2)n1)NCc1cccnc1 | 35µM* | u | -24% | -5 | 23% | -5%
C[C@@H]1CN([C@H](C)CO)C(=O)c2cc(-c3ccccc3)cnc2O[C@@H]1CN(C)C(=O)C1CCOCC1 | x | x | x | 8 | x | -18%
Clc1cc(Br)ccc1OCCCNCc1ccccc1 | 7.1µM* | u | 2.8µM* | 21 | u | -4%
CC(=O)N1CCc2[nH]c3ccccc3c2C1 | -38% | -36% | -10% | x | 0% | -11%
CC(=O)N1CCN(c2ccc(NC(=O)c3ccccc3Cl)cc2)CC1 | x | -1% | u | -21 | 7% | 21µM*
O=C1NCCC/C1=N\Nc1ccc(Br)cc1 | 50µM* | -4% | u | -20 | -16% | u
O=C(CN1CCN(S(=O)(=O)c2ccc(Cl)cc2)CC1)c1ccc(O)c(O)c1 | x | u | 18µM* | 1 | -18%[57 µM] | -17%
O=C(NN1C(=O)/C(=C/c2ccc(O)c(O)c2)SC1=S)c1ccccc1 | 6.3µM* | 5.6µM* | 13µM* | -53* | u | 3%
CC(C)NC(=O)CCSc1nc(-c2ccc3c(c2)OCO3)cc(C(F)(F)F)n1 | 11%[59 µM] | -1% | 6% | x | 32% | x
CCN(CC)S(=O)(=O)c1cccc(-c2n[nH]c(=S)n2Cc2ccccc2)c1 | 0.89µM* | -36% | u | 3 | 37% | 2%
CCOc1cc(N2CCOCC2)c(OCC)cc1NC(=O)c1cc(C)cc(C)c1 | u | -34% | -25% | 8 | -9% | -6%
Cc1ccc2nc(N3C(=O)C(O)=C(C(=O)c4ccc(C)o4)C3c3ccc(O)cc3)sc2c1 (centres undefined) | u | u | -46% | -58* | -10% | u
COc1cccc(CNC(=O)N2CCC(CN3CCC(C)CC3)CC2)c1 | 4%[59 µM] | 2% | -4% | x | 19% | x
Clc1ccc(-c2ccc(CN3CCCCC3)o2)cc1 | -15% | u | -31% | 7 | 11% | -17%
COc1ccc2c(c1)[C@H]1[C@H](CO2)[C@H](c2ccccc2)[C@]2(C)C(=O)N(Cc3ccc(C)cc3)CC(=O)N12 | x | x | -22% | 6 | 19% | -17%
COc1ccc(C(=O)/C=C/c2cn(CC(O)CN3CCOCC3)c3ccccc23)cc1 (centres undefined) | 45µM* | u | -24% | 8 | -3% | 17%
SMILES | G9a block | BAZ2B inh | JMJD2A Tudor | PI5P4Ka inh | HP1b chromo inh | PLK1 PBD inh
C=CCn1c(=S)[nH]c2sc3c(c2c1=O)CCCC3 | 20%[0.501 µM] | 0% | -22% | u | 27% | u
O=C(O)/C(=C/c1ccco1)NC(=O)c1ccc(Br)o1 | 45µM* | -5% | -26% | 6 | 13% | -12%
O=C(COC(=O)CCc1nc2ccccc2s1)Nc1cccc(S(=O)(=O)N2CCOCC2)c1 | u | 9% | -3% | 0 | 16% | 0%
COc1ccc(N2CCN(Cc3cc(OC)c(O)c([N+](=O)[O-])c3)CC2)cc1 | 7.1µM* | 50µM* | 1µM* | 9 | 16µM* | -1%
COc1ccc(C(c2c(C)[nH]n(C(N)=S)c2=O)C(C#N)C#N)cc1 (centres undefined) | u | 5% | -7% | -1 | 24% | 21µM*
CCN(CC)/C(Sc1ccccc1)=C(/C(Cl)=C(Cl)Cl)[N+](=O)[O-] | u | -32% | -21% | 6 | 17% | u
O=C(CSCc1ccccc1)N=Nc1c(O)[nH]c2ccccc12 | 8% | 1% | -24% | -1 | 21% | -19%
O=C(CN1CCCc2ccccc21)NCc1ccccc1Cl | 45µM* | -39% | -36% | 17 | 1% | -4%
CCn1c(C)c(C)c2cc(C(=O)NCCCN3CCCCC3)ccc21 | u | 40µM*! | u | 3 | 1% | -1%
CCOc1ccc(NC(=O)CSc2oc(-c3ccc(F)cc3)nc2S(=O)(=O)c2ccc(C)cc2)cc1 | 0%[59 µM] | 3% | 14% | x | 37% | x
COc1ccccc1N1CCN(C2CCCN(Cc3ccccc3OCCO)C2)CC1 (centres undefined) | 79µM* | 0% | -16% | 0 | 27% | -7%
COc1ccc(S(=O)(=O)/N=C2/C=CC(=O)C(C)=C2C)cc1 | u | -8% | -35% | -17 | u | 24µM*
COc1ccc(-n2nc(C(=O)N3CCCC(C)C3)c3c4ccccc4n(C)c3c2=O)cc1 (centres undefined) | -42%[59 µM] | x | -20% | x | 21% | x
CC(=O)NCCOc1cccc(OCCNC(C)=O)c1 | 11%[59 µM] | 7% | -14% | 5 | 35% | -1%
O=C(Nc1ccccc1N1CCOCC1)c1ccco1 | 17% | 5% | -8% | 17 | 5% | -14%
O=Cc1cccc(OC(=O)/C=C/c2ccco2)c1 | u | 6%[0.457 µM] | 35µM* | -98* | 14µM* | u
